Source: PubChem BioAssay
Only some compounds are listed: those with a hit (about 1.3% of all), similar ones and a draw of the others.
Giardia kill – Small Molecules that selectively kill Giardia lamblia: qHTS | Giardia lamblia trophozoite viability | activity change, % at 7.66 µM, hits read low | 340,000 compounds, 0.15% hits | AID 540267, 2011; in the data active = activity change below about -80%; inconclusive = between about -30% and that limit;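 note: parasites exposed to compound for two days anaerobically before the ATP read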
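Each well holds 100 Giardia trophozoites and compound. After two days (48 hrs) at 37 deg C in anaerobic conditions, ATP is quantified by luminescence.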
Pin1 inh – qHTS Assay to Find Inhibitors of Pin1; Peptidyl-prolyl cis-trans isomerase NIMA-interacting 1 (Homo sapiens), Q13526; Potency, µM (top dose mostly 115 µM), most hits filed as inhibitors; 390,000 compounds, 0.009% hits; AID 504891, 2011; Pin1 FP peptide displacement, HiFluor488, 10 min; active = well fitted inhibition curve with a large enough effect in the polarisation, with a control signal flat, not every such curve was filed as active; inconclusive = small, poorly fitted or top-dose-only effect, or effect the other way, or a change in a side signal; inactive = no such curve, though single readings can be large or run the other way; the % refers to the polarisation
TrxR1 substrate – qHTS Assay for Substrates of Mammalian Selenoprotein Thioredoxin Reductase 1 (TrxR1): qHTS. Thioredoxin reductase 1, cytoplasmic (Rattus norvegicus), O89049. purified TrxR1 substrate turnover, NADPH consumption readout. Potency, µM (top dose mostly 114 µM). 390,000 compounds, 0.01% hits. AID 588456, 2011; note: nearly all actives have a fitted effect of over 50% in size
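Rat TrxR1, dispensed at 90 nM, was prereduced with 400 uM NADPH (final) for 5 min at ~22 deg C, then incubated with compound 15 min before 400 uM selenite. A first-read NADPH fluorescence drop versus no-compound background flagged substrates.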
GALK inhibitor – qHTS Assay for Inhibitors of Human Galactokinase (GALK); P51570; Purified GALK, Kinase-Glo residual ATP luminescence; Potency, µM (doses to about 57.5 µM), most hits filed as inhibitors; 270,000 compounds, 0.007% hits
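Galactose (100 uM) and ATP (35 uM) were turned over by 5 nM GALK for 1 h at RT. Kinase-Glo Plus then converted the remaining ATP into a luminescent signal.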
GCN5L2 inh – qHTS Assay for Inhibitors of GCN5L2; Histone acetyltransferase KAT2A (Homo sapiens), Q92830; GCN5L2 HAT assay, ThioGlo1 CoA-SH fluorescence; Potency, µM (top dose mostly 58.9 µM), hits mostly inhibitors; 390,000 compounds, 0.21% hits
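Preincubate 20nM GCN5L2 with compound 15 min, RT → add 50uM ThioGlo1 + 75uM H3(1-25) + 70uM acetyl-CoA → read fluorescence 0 and 20 min. Primary qHTS; fluorescent artifacts likely.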
rTrxR1 inhibitor – qHTS Assay for Inhibitors of Mammalian Selenoprotein Thioredoxin Reductase 1 (TrxR1): qHTS; recombinant rTrxR1, NADPH fluorescence consumption, selenite substrate; Potency, µM (doses to about 114 µM), most hits filed as inhibitors; 390,000 compounds, 1% hits; AID 588453, 2011; note: nearly all actives have a fitted effect of over 65% in size
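Rat TrxR1 (90 nM in the dispensed reagent) was pre-reduced with 400 uM NADPH for 5 min at room temperature, then incubated with compound for 15 min. After 400 uM selenite was added, NADPH fluorescence (Ex 340/Em 450 nm) was followed for 8 min.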
Hits are given with their value; – = inactive; ? = inconclusive; · = no result shown; [ ] = another dose, or the depositor's remark. Unless noted, calls come from the whole dose curve; as a rule, active = well fitted curve in the direction sought with a large enough effect; inconclusive = small, poorly fitted or top-dose-only effect, or another doubt; inactive = no such curve, though single readings can be large; an effect the other way counts as inactive or inconclusive.

SMILES	Giardia kill	Pin1 inh	TrxR1 substrate	GALK inhibitor	GCN5L2 inh	rTrxR1 inhibitor
CC/C=C/[C@@H](c1ccccc1)[C@H](C)C(O)CC(=O)SC(C)(C)C (stereo not given in full)	–	–	–	·	·	–
NC(=O)C1CC2(C1)CC(C(N)=O)C2 (stereo not given)	–	–	–	·	·	–
Cc1ccc(C(=O)NCc2ccco2)cc1Br	–	–	–	–	–[0.501 µM]	17.8µM
COc1ccc(NC(=O)c2c(N)no[n+]2[O-])cc1	–	–	–	–	–	–
COc1ccc(NC(=S)NC(=O)c2ccc3c(c2)OCCO3)cc1	–	–	–	·	–	3.5µM
CCOCCCNC1=C(Cl)C(=O)c2ccccc2C1=O	–	–	–	–	–	7.08µM
CCOc1ccc(CCNC(=O)COC(=O)c2ccc[nH]c2=O)cc1OCC	–	–	–	·	–	–
O=C(NC12CC3CC(CC(C3)C1)C2)c1ccc([N+](=O)[O-])o1	-93	–	–	–	–	?
CCCc1nc2sc3c(SCC(=O)NCc4ccco4)ncnc3c2c2c1CCC2	–	?	–	–	?	44.7µM
Cn1cnc([N+](=O)[O-])c1Oc1cccc(O)c1	–	–	–	–	–	25µM
C/C=C1\COC(C(=O)NCCN2CCOCC2)(C(F)(F)F)C=C1C=C(C)C (stereo not given)	–	–	–	·	·	10µM
O=C(NC(=S)Nc1ccc2c(c1)OCCO2)c1ccccc1F	–	–	–	–	–	?
N#Cc1ccc(C(=O)Nc2cccc(S(=O)(=O)NC3=NCCC3)c2)cc1	–	?	–	·	–	–
O=C1OC(Nc2nc(-c3ccc(F)cc3)cs2)c2ccccc21 (stereo not given)	–	–	–	–	–	56µM
COc1ccc(OC)c(NC(=O)c2cc(S(=O)(=O)NCCc3ccc(Cl)cc3)ccc2F)c1	·	–	–	·	–	–
COc1cc(O)c(NC(C)=O)c2nonc12	–	–	–	–	–	–
NS(=O)(=O)c1cc(C(=O)OCC(=O)Nc2ccccc2[N+](=O)[O-])ccc1Cl	–	–	–	–	–	–
C/C=C1\COC(C(=O)NCc2ccccc2)(C(F)(F)F)C=C1C=C(C)C (stereo not given)	–	–	–	·	·	3.2µM
C[C@H](CO)N1C[C@H](C)[C@@H](CN(C)S(C)(=O)=O)Oc2c(NC(=O)Nc3ccccc3)cccc2C1=O	–	–	–	·	–	–
CN1CCN(c2ccc(CNc3nn4c(=O)c5ccccc5nc4s3)cc2)CC1	·	–	·	·	·	·
Cc1noc(/C=C/c2ccco2)c1S(=O)(=O)N1CCC(C(=O)NC(C)c2ccccc2)CC1 (stereo not given)	–	–	–	–	–	?
O=C1c2ccccc2NC(c2ccco2)N1O (stereo not given)	–	–	–	–	–	40µM
COC(=O)c1sc(N)c(C(=O)OC)c1Cn1ncc(Cl)c(Cl)c1=O	–	–	–	–	–	2.5µM
Cc1cccc(N2CCN(C(=O)CN3CCOc4ccccc43)CC2C)c1 (stereo not given)	–	–	–	–	–	?
C=CCN1C=C2C(=O)C(C)(OC(=O)c3ccc(OC)cc3)C(=O)C(c3ccco3)=C2C=C1CCCC (stereo not given)	–	?	–	–	–	7.08µM
CC1=CC(=O)c2ccccc2C1=O	–	–	–	–	–	–
CN(CCO)c1cc(Sc2nc3ccccc3s2)c2nonc2c1[N+](=O)[O-]	–	–	–	–	–	0.35µM
O=C(c1cc(-c2ccco2)nn1-c1cccc(Cl)c1)N1CCCCC1	–	–	–	–	–	14µM
CCCCCCCCCCCCCCCC[N+](C)(C)Cc1ccccc1	·	·	·	·	–	·
CC1=C(C(=O)Nc2cccnc2)C(c2ccccn2)n2nnnc2N1 (stereo not given)	–	–	–	–	7.1µM	–
